Many of the other results were omitted from the sample, so hits are more common in it than they were.
Lassa entry inh: blocks Lassa virus binding to or entry into cells | Lassa virus pseudotype entry inhibition, cell reporter | Potency, µM (series often up to 37.9 µM), inactives show at the top dose activity change, negative = inhibition, usual class: inhibitors | hit rate 1.2% among 300,000 | AID 540256; calls by dose curve; tested in HEK293 cells; also: potency is read from the fitted curve at half-maximal effect; % is scaled to controls: 0 for no effect and ±100 for the full control effect; nearly all actives have a fitted effect of over 50% in size
MARV entry inh: blocks Marburg virus binding to or entry into cells; Marburg virus pseudotyped entry inhibition, cell reporter; hit rate 1.8% among 300,000; Potency, µM (titrated, usually from 37.8 µM), for the others: at the highest dose activity change, negative = inhibition, most hits filed as inhibitors; calls by dose curve; tested in HEK293 cells; also: potency is read from the fitted curve at half-maximal effect; % is scaled to controls: 0 for no effect and ±100 for the full control effect
Cycloheximide cs: counter-screen hit for Shiga toxin inhibitors, cycloheximide. cell reporter, cycloheximide protein synthesis inhibition counterscreen. hit rate 12% among 300,000. max response, %; in the data active = max response mostly above about 13%, no sharp cut-off; inactive = mostly below about 14%; also: read at 38.3 µM for the half of the compounds with a filed dose; 0% is about no effect
VACV mCherry inh: inhibitors of vaccinia virus infection (mCherry reporter signal); Vaccinia virus mCherry reporter infection, fluorescence; Potency, µM (highest dose often 36.5 µM), without a hit: at the top dose activity change, negative = inhibition, hits mostly inhibitors; hit rate 0.63% among 310,000; calls by dose curve; tested in A549 cells; also: potency is read from the fitted curve at half-maximal effect; % is scaled to controls: 0 for no effect and ±100 for the full control effect; nearly all actives have a fitted effect of over 35% in size
Shiga inhibitor: blocks Shiga toxin action in Vero cells; Vero cells, Shiga toxin protein synthesis inhibition reporter; inhibition, % at 38.7 µM; hit rate 9.2% among 290,000; AID 2315; in the data active = inhibition mostly above about 28%, no sharp cut-off; inactive = mostly below about 43%; also: 0% is about no effect
Vaccinia Venus: vaccinia inhibition (Venus reporter); hit rate 0.46% among 330,000; AID 720580; Potency, µM (titrated, usually from 36.5 µM), without a hit: at the top dose activity change, negative = inhibition, most hits filed as inhibitors; Vaccinia virus Venus reporter expression, fluorescence; calls by dose curve; tested in A549 cells; also: potency is read from the fitted curve at half-maximal effect; % is scaled to controls: 0 for no effect and ±100 for the full control effect; nearly all actives have a fitted effect of over 30% in size
Starred values were filed as active, the others as inactive; i = inactive; u = inconclusive; x = no result given; [ ] = another dose, or the depositor's remark.

SMILES | Lassa entry inh | MARV entry inh | Cycloheximide cs | VACV mCherry inh | Shiga inhibitor | Vaccinia Venus
O=C(Nc1ccc(S(=O)(=O)NC2=NCCCCC2)cc1)c1ccc([N+](=O)[O-])s1 | u | u | x | 13µM* | x | 11µM*
O=C(CC1CCCC1)Nc1cccc(Br)c1 | -22%[46.1 µM] | u | 17* | -5% | 56* | 14%
COC(=O)C1C(=O)c2c([nH]c(C(=O)OCC3CCCO3)c2C)CC1C (configuration not stated) | x | x | 23* | -5% | 58* | -9%
CCOC(=O)c1ccc(NC(=O)Nc2ccc(F)cc2)cc1 | u | 23% | 21* | -27% | 30 | -21%
C/C(=N\NC(=O)CN1CCCCC1)c1ccccc1O | -15%[46.1 µM] | u | 23* | u | 39* | -26%
O=C(CN1Cc2ccccc2C1=O)Nc1ccc2c(c1)OCCO2 | 13%[46.1 µM] | u | 83* | -11% | 85* | -2%
COc1ccc(/C=N/Nc2ccc([N+](=O)[O-])cc2)cc1O | u | 9%[46.1 µM] | 26* | u | 80* | 1%
Cc1ccc(CNC(=O)CSc2nc3ccsc3c(=O)n2-c2ccc(Br)cc2)cc1 | 1%[46.1 µM] | x | x | -19% | x | -21%
Cc1cccc2cc3c(N)c(C(=O)N4CCOCC4)sc3nc12 | 11µM* | u | 50* | u | 115* | u
CN1CCC(NC(=O)c2cc(-c3cccc(Br)c3)nc3ccccc23)CC1 | u | 10µM* | -3 | -1% | -8 | -21%
CCC(=O)Oc1ccc(NC(=O)CSCc2ccccc2)cc1 | x | x | 25* | x | 96* | x
COc1cccc(C(=O)Nc2nc3ccccc3s2)c1 | x | x | 35* | x | 57* | x
Cc1ccc(S(=O)(=O)N2CCN(c3nc(-c4ccc(C)s4)nc4ccccc34)CC2)cc1 | x | x | x | i | x | -16%
CCc1ccc(N2Cc3ccccc3C2)cc1 | x | x | 58* | x | 99* | x
CCOc1ccc(/C=N/NC2=NCCCCC2)cc1 | 0%[46.1 µM] | 17%[46.1 µM] | 19* | i | 27* | 0%
COc1ccc(CCN2CC(C(=O)N(C)C3CCOCC3)CCC2=O)cc1 (configuration not stated) | x | x | 18 | x | 17 | x
NS(=O)(=O)c1ccc(CCNC(=O)C2CCCO2)cc1 (configuration not stated) | u | -25% | -2 | -14% | -7 | 3%
C=C1C=C(C(F)F)n2ncc(C(=O)N3CCc4ccccc4C3)c2N1 | x | x | x | 4% | x | -16%
O=[N+]([O-])c1ccc(C2=Nc3cc(Cl)ccc3OC2)cc1 | 3%[46.1 µM] | 11%[46.1 µM] | 12 | u | 62* | -16%
Cc1ccc(-c2ccnc3c(Cl)c(C)nn23)cc1 | -20%[46.1 µM] | -1%[46.1 µM] | -3 | i | -5 | -2%
COC(=O)c1ccc(CO/N=C2\CCCc3nonc32)cc1 | 2% | u | 44* | -12% | 53 | -2%
Cc1cc(C)c(NC(=O)C2CCN(S(=O)(=O)c3c(C)noc3/C=C/c3ccccc3F)CC2)c(C)c1 | 11%[46.1 µM] | x | x | -10%[7.34 µM] | x | -9%[7.34 µM]
CCOc1ccc(NC(=O)CN2CCN(CC(=O)Nc3ccc4c(c3)OCCO4)CC2)cc1 | -2% | u | 2 | x | -2 | -6%
CCn1c2ccccc2c2cc(NC(=O)c3cccc(OC)c3)ccc21 | u | u | 20* | x | 95* | x
O=C(CSc1ccccc1)Nc1ccc(N2CCOCC2)cc1 | u | -11% | 28 | -12% | 53 | -4%
SMILES | Lassa entry inh | MARV entry inh | Cycloheximide cs | VACV mCherry inh | Shiga inhibitor | Vaccinia Venus
CCOCCCNC(=O)C(c1ccc(C)cc1)N(Cc1cccs1)C(=O)c1ccc(NC(C)=O)cc1 (configuration not stated) | u | u | x | -9% | x | -8%
CC1(C)CC(=O)c2cnc(NC3CC3)nc2C1 | 10% | 26% | -2 | i | 49 | 0%
CC(C)N1C[C@@H](Sc2ccccn2)C[C@H]1C(=O)Nc1ccc2c(c1)Nc1ccccc1CC2 | x | x | x | -10% | x | 7%
C1=Cc2ccccc2/C1=C\c1cc2c3c(c1)CCCN3CCC2 | x | x | x | 26% | x | 10%
O=C(/C=C/c1ccc2c(c1)OCO2)c1ccco1 | -18% | 1% | 17* | i | 29* | -1%
O=C(Nc1ccccc1)OCCCCCOC(=O)Nc1ccccc1 | x | x | -4 | x | x | x
CCOC(=O)CCSc1nc(C)c2cc(C)c(C)cc2n1 | -13% | 10% | 30* | x | 44* | -3%
Cc1ccc2c(C(=O)CSc3ccccc3)c(C)[nH]c2c1 | 15% | u | 8 | -13% | 34 | -7%

Screens deposited in PubChem BioAssay by National Center for Advancing Translational Sciences (NCATS).
